In all, about 300,000 compounds went through this assay and about 65 (0.02%) were called active.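 How the source made its calls: active means lowest replicate activity score at least 50, where 100 means six control SD above control mean; inconclusive means lowest score under 50 but half or more replicates reach 50; inactive means the rest.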 The entries come from a sample that favours actives as a whole.
Assay: perturbers of mRNA poly(A) processing – luminescence, S. cerevisiae, primary screen (AID 1875);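 further: yeast exposed to compound for 9 h at 30 °C; higher score means more reporter readthrough which indicates perturbed polyadenylation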
Conditions: S. cerevisiae SKY197-pL101 polyadenylation reporter, beta-gal luminescence; at 12 µM; hits give high values; efflux-impaired pdr1/pdr3 knockout yeast; score 100 = 6 SD above DMSO

Activity score, inactive:
CC(OC(=O)CNC(=O)c1ccco1)C(=O)Nc1ccc(Cl)cn1 (configuration not stated) -11.7%
CCc1c(C)nc2c(OC)cccc2c1Cl -37.6%
CCN(CC)CC(=O)Nc1nn(-c2ccccc2)nc1C(N)=O 3.8%
CCOc1ccccc1N1C(=O)CC(Sc2nccc(C)n2)C1=O (configuration not stated) 13.3%
Cc1ccc(CNC(=O)C2CCN(S(=O)(=O)c3ccc4nc5c(c(C(=O)O)c4c3)CC(C)CC5)CC2)cc1 (configuration not stated) -6.73%
COc1ccc(C(=O)C2CCCN(C(=O)c3cc4nc(C)cc(C)n4n3)C2)cc1F (configuration not stated) 4.72%
O=C(NC1CC1)C(Cc1ccccc1)NS(=O)(=O)c1ccccc1F (configuration not stated) 2.29%
Cc1nnc(SC(C)C(=O)Nc2ccc(S(=O)(=O)NC3CCCCC3)cc2)s1 (configuration not stated) -4.69%
CCC(Cc1ccccc1)NC(=O)C1CCCCC1 (configuration not stated) 15.5%
COc1ccc(NC(=O)COc2ccc(C(=O)c3ccc(F)cc3)cc2)cc1S(N)(=O)=O 7.67%
O=C(Cc1ccccc1)Nc1c(Cl)ccc2nsnc12 16.1%
O=C(CN1CCOCC1)Nc1c2c(nc3c1CCC3)CCC2 1.76%
COc1cccc(-n2c(=S)sc3c(=O)n(-c4ccccc4C)c(SCC(=O)O)nc32)c1 27.3%
CN(C)Cc1ccccc1C1(O)c2ccccc2CSc2ccccc21 (configuration not stated) -2.69%
CCCCn1c(N)c(N(CCOC)C(=O)c2oc3ccc(OC)cc3c2C)c(=O)[nH]c1=O -1.46%
CCCC[C@@H]1CN=C(N)N1CCCC 6.9%
CS(=O)(=O)N(CC(=O)N1CCc2ccccc2C1)c1ccc(Br)cc1 -7.16%
CC(C)(C)N(Cc1ccccc1)C(=O)COC(=O)CCc1c[nH]c2ccccc12 9.29%
COc1cc(NC(=O)c2cncc(-c3ccc(C#N)cc3)c2)cc(C(=O)Nc2cccc(C(F)(F)F)c2)c1 -7.7%
CC(=O)Nc1ccc(NC(=O)CS(=O)(=O)c2cn(CC(=O)N3CCCCC3)c3ccccc23)cc1 4.41%
Cc1cccc(N(C(=O)c2sc(C)nc2C)C(C(=O)NCC2CCCO2)c2ccccc2)c1 (configuration not stated) -7.81%
CC1(C)CCSC(/C=C/c2ccccc2)=N1 6.99%
CC(C)COP(=O)(c1ccc(N(C)C)cc1)C(Nc1ccccc1)c1cccnc1 (configuration not stated) 9.1%
COCCNC(=S)N1CCN(C)CC1 -14.8%
COC(=O)C(=Nc1ccccc1)/C(C(=O)C(=O)N(C)c1ccccc1)=C(\O)c1ccc(Cl)cc1 3.12%
COc1ccc(S(=O)(=O)c2c[nH]c(=S)[nH]c2=O)cc1Cl 11.8%
O=C(COC(=O)Cc1ccccc1F)NNC(=O)c1ccc(Cl)cc1 0.16%
Cc1ccc(CS(=O)(=O)CCC(=O)NCc2ccc(F)cc2)cc1 -0.106%
CN(CCO)c1ccc(/C=N/Nc2nncc3ccccc23)cc1 -9.02%
O=C(C1CCN(c2nnc(-n3cccc3)s2)CC1)N1CCc2ccccc2C1 9.11%
COc1ccc(-n2c(O)c(C=NCC(c3ccco3)N3CCCC3)c3ccccc3c2=O)cc1OC (configuration not stated) 6.18%
CC(C)=CC(=O)Nc1nnc(-c2ccc(F)cc2)s1 24%
Cc1ccc(CNC(=O)Cn2c(=O)c3sccc3n(Cc3cccc([N+](=O)[O-])c3)c2=O)cc1 -7.25%
CCn1cc(CN2CCC(C(=O)Nc3cccc(-c4cccc(Cl)c4)c3)CC2)c(C)n1 3.2%
Cc1ccc(-c2cc(C(=O)NCc3cn(C)nc3C)c3cc(Br)ccc3n2)cc1 2.61%
COc1ccc(/C=N/Nc2nc(-c3ccc(C)cc3)c(C#N)c(=O)[nH]2)cc1 -16.1%
CCc1noc(C)c1C(=O)Oc1ccc(N(C)S(=O)(=O)c2ccc(C)c(C)c2)cc1 0.103%
O=C(NC(Cc1ccccc1)C(=O)N1CCCC(C(F)(F)F)C1)c1ccccc1 (configuration not stated) 5.98%
COc1ccc(NC(=O)c2cccc(Cl)c2)c[n+]1[O-] 10.9%
CCn1c(CC(=O)Nc2ccccc2C)nnc1SCC(=O)NC1=NCCS1 -11.9%
COc1cc(NC(=O)c2ccc(CNc3c(N4CCCC4)c(=O)c3=O)cc2)cc(OC)c1OC 19.5%
COc1cccc(COC(=O)C2CCN(S(=O)(=O)c3ccc(Cl)cc3)CC2)c1OC 10.3%
N#Cc1ccc(S(=O)(=O)NCC(=O)OCC(=O)NCCc2ccccc2)cc1 3.63%
COc1ccc(C(CNC(=O)c2ccc(S(=O)(=O)Nc3ccccc3F)cc2)N(C)C)cc1 (configuration not stated) 4.77%
COc1cc(/C=C/C(=O)OCC(=O)NC(=O)NCc2ccccc2)ccc1OCC#N -0.558%
CCN1C(=O)N[C@@H](CCc2ccccc2)C(C(=O)OC)=C1C -17.2%
Cc1ccc(CNC(=O)CCCNC(=O)c2ccc(Cl)cc2)n1C -18.6%
CCc1ccc(-c2nn(-c3ccccc3)cc2CSC(=N)N)cc1 0.301%
CCOC(=O)c1nn(-c2ccccc2F)c2nc(Nc3ccccc3)cc(=O)n12 -12.8%
CC(C)c1ccc(NC(=O)[C@@H](NC(=O)N2CC(=O)Nc3ccccc32)C(C)C)cc1 8.86%
CC(=O)Nc1ccc(NC(=O)[C@@H](NC(=O)c2cccc(C)c2)C(C)C)cc1 -9.42%
COc1cccc(NC(=O)Cn2c3ccc(F)cc3c3nc4n(c(=O)c32)CCS4)c1 -13.2%
CCn1c(Cc2ccc(OC)cc2)nnc1SCC(=O)Nc1ccc(N2CCOCC2)cc1 -14.5%
COc1ccc(-c2nn(-c3ccccc3)cc2CN2CCCO2)c(F)c1 0.939%
Cc1ccc(NC(=O)C(C)c2cccc(C(=O)c3ccccc3)c2)cc1 (configuration not stated) -5.58%
COc1ccc(C2/C=C\CN(S(=O)(=O)c3cccs3)CC(=O)N2Cc2ccc(F)cc2)cc1 (configuration not stated) 1.94%
Cn1cc(S(=O)(=O)NC(c2ccccc2)c2ccccc2)c(=O)n(C)c1=O -1.67%

Reference: PubChem BioAssay AID1875 (Broad Institute, 2009)
